According to the supplement of paper PMC6555819:

Key:
Experiment in all cases: PBM binding z-score (relative to random genomic background probes); higher = stronger binding; sequences stand for … in GC…GCGATTGACAGCGTAGAATGAAGG
[1] = test system: FXR:RXRa (NR concentration 270 nM, RXRa partner concentration 90 nM)
In short: (§1)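 Random background probes are the reference for binding z-scores. These scores derive from regression-normalized fluorescence on custom Agilent 4×180K protein-binding microarrays incubated 1 h with ligand-free nuclear receptor dimers. Binding was detected with antibodies against each partner (one per run).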

[2] = test system: LXRa:RXRa (NR concentration 270 nM, RXRa partner concentration 90 nM)
In short: as §1

[3] = test system: LXRa homodimer (NR concentration 270 nM)
In short: as §1

[4] = test system: LXRb:RXRa (NR concentration 270 nM, RXRa partner concentration 90 nM)
In short: as §1

[5] = test system: LXRb homodimer (NR concentration 270 nM)
In short: as §1

[6] = test system: PPARa:RXRa (NR concentration 270 nM, RXRa partner concentration 90 nM)
In short: as §1

[7] = test system: PPARg:RXRa (NR concentration 180 nM, RXRa partner concentration 90 nM)
In short: as §1

[8] = test system: PPARg:RXRa 270nM:90nM, anti-RXR (NR concentration 270 nM, RXRa partner concentration 90 nM)
In short: as §1

[9] = test system: PPARg:RXRa 30nM:10nM, anti-RXR (NR concentration 30 nM, RXRa partner concentration 10 nM)
In short: as §1

[10] = test system: PPARg:RXRa 90nM:30nM, anti-RXR (NR concentration 90 nM, RXRa partner concentration 30 nM)
In short: as §1

Sequence | PBM binding z-score [1] | PBM binding z-score [2] | PBM binding z-score [3] | PBM binding z-score [4] | PBM binding z-score [5] | PBM binding z-score [6] | PBM binding z-score [7] | PBM binding z-score [8] | PBM binding z-score [9] | PBM binding z-score [10]
TCGAGTAGGTTACCCATGGGGCATTCAGCTTTCT | 0.292 | 1.66 | -0.443 | 0.752 | -0.79 | 1.09 | 0.462 | 1.36 | 1.23 | 1.18
AATACCGGGTCATCGTAGGCCAGAGTACGCACAG | 6.17 | 5.51 | 1.68 | 3.93 | 0.968 | 5.4 | 5.83 | 5.07 | 2.01 | 3.89
AGTCAAAGTTCATCTAGGTAAGGTAAGATATGCT | 6.12 | 6.16 | 5.26 | 4.05 | 1.73 | 5.02 | 6.22 | 6.34 | 3.3 | 5.66
AGAATGAGGTTAAGATCAGGGTAACAGAATACAT | 2.5 | 2.47 | 0.0614 | 2.01 | -0.068 | 3.68 | 2.64 | 2.66 | 0.832 | 1.9
ATATGTAGGTTAGCTGGGGTAATTCAGACTAGGC | 0.983 | 0.79 | 0.216 | 1.28 | 0.815 | 2.91 | 3.61 | 3 | 0.942 | 2.01
TATACAGGGACAAAGGCCAGAGTACGAATGTCGA | 0.545 | 0.102 | 0.279 | -0.249 | 0.97 | 1.19 | 2.9 | 3.98 | 2.12 | 3.3
AGAACAAGGGCAATGAGTTGATAGCACGGGTGGC | 0.13 | 0.0784 | -0.454 | 0.0189 | 0.008 | 0.573 | 1.26 | 0.0922 | -0.195 | -0.176
AGTCAAAGTTCATCTAGGTAACGTACGATATGCT | 6.96 | 6.13 | 5.65 | 3.91 | 1.59 | 5.05 | 6.7 | 6.46 | 3.66 | 5.86
TAGACTAGGTCAGATCGGGCCAGTATACGCTATA | 1.54 | 0.872 | -0.254 | 0.626 | 0.289 | 2.47 | 3.05 | 2.82 | 1.07 | 2.03
GGAACGAGGGCAAGTTGATAGGAGAGTTTGATGG | 0.63 | 0.287 | -0.48 | 0.289 | -0.332 | 1.81 | 1.05 | 0.946 | 0.0757 | 0.63
CAAACTGGGTCACGAAAGGTCAAAGTCGAATGAC | 7.32 | 8.03 | 6.63 | 7.01 | 2.08 | 6.6 | 10.5 | 8.52 | 6.44 | 8.43
GCTTGTAGATCAAGGTTAAGGAAGACTAAGCTAA | 0.0551 | 0.428 | -0.182 | 0.363 | -0.628 | 1.68 | 1.05 | 2.33 | 0.604 | 1.48
CAAATTAGGTCAAGAGGTCAAAGTCCGCTTCCCG | 7.34 | 6.64 | 6.19 | 6.05 | 2.41 | 6.6 | 9.93 | 8.63 | 8.32 | 9.12
TCATATAGGTATATGCTAGGTGAAAGTCCGATCT | 0.567 | 0.913 | 0.175 | 0.545 | -0.249 | 0.818 | 0.703 | 1.78 | 3.31 | 2.54
CCTAGCAGGCCAATCTGCGTCACTCAAGGCTTGA | -0.461 | -0.378 | -0.462 | -0.429 | -0.0755 | -0.332 | -0.41 | -1.08 | -1.19 | -1.21
CTACCAAGGTGCACAAGGTCGTTGATTACTATTC | 0.933 | 1.22 | 0.723 | 1.74 | -0.173 | 1.69 | 0.548 | 0.538 | -0.186 | 0.246
CATACAGGGTCAGCTAGGCCAGCGTAGGGACGGC | 4.29 | 2.94 | -0.144 | 1.98 | 0.387 | 4.38 | 3.25 | 2.9 | 0.559 | 2.04
AATAGAGGGTCATCGTAGGCCAGAGTACGCACAG | 6.8 | 6.19 | 1.56 | 3.89 | 0.604 | 5.5 | 5.46 | 5.11 | 2.13 | 3.89
TAGGCTAGGTCATTGGGCCAGTATAGTACGCATC | 4 | 2.77 | 0.321 | 1.87 | 0.37 | 3.73 | 3.73 | 3.76 | 0.966 | 2.24
GCTGCTAGGTCAGGTTTGTCAGCTAACGGGTACG | 0.8 | 0.465 | -0.141 | 0.304 | -0.389 | 0.943 | 0.265 | 0.692 | -0.284 | 0.389
TCTTGTAGATCAGCAGGTTTAGAAAGCTGGCCAA | -0.241 | -0.13 | -0.52 | 0.0239 | -0.59 | 0.117 | -0.901 | 0.915 | 2.13 | 1.23
TTACCAAGGCGAAAGGTCGTTGATGCACGCCTTG | 1.27 | 1.41 | 0.121 | 1.38 | -0.953 | 3.5 | 5.49 | 6.09 | 5.18 | 6.24
ATCTCTAGGTAAAGATAGTTCGGTGAATGCAAAT | 0.128 | 1.18 | 0.268 | 0.0902 | 0.531 | 0.121 | 0.266 | 0.307 | 0.192 | 0.213
TCTAGCAGGCCAGAGGGACACTCAAGAGGTACGG | -0.341 | -0.607 | -1.2 | -0.951 | -1.48 | -0.201 | 0.823 | 1.13 | 1.39 | 1.15
